Data on 27 molecules can be found in PubChem BioAssay (Tox21).

Several values for one entry are separate records, joined by “and”; a condition that tells them apart may be missing. Equal entries are not always repeated. Inconclusive results are not listed. Activity calls are given as the source filed them. Unless noted, calls follow the shape of the dose curve; as a rule, active = well fitted curve in the direction sought with a large enough effect in the repeat runs; inconclusive = weak or mixed curves; inactive = flat fitted curve, though single readings scatter.

Test [1] can be described thus: qHTS assay to test for compound auto fluorescence at 535 nm (green) in HEK293 cells (AID 720680). In general terms: In qHTS, concentration-response curves come from the screen itself.
Test [2] in a line: qHTS assay to test for compound auto fluorescence at 460 nm (blue) in HEK293 cell free culture (AID 720681). An outline of the steps:
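Test compounds were pinned into cell-free culture medium (DMEM with 10% FBS) and fluorescence was read directly at Ex/Em 405/460 nm. Signals were expressed as fluorescence equivalents of triamterene, with DMSO vehicle as control.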

Test [3] is described as follows: qHTS assay to test for compound auto fluorescence at 535 nm (green) in HEK293 cell free culture (AID 720682). An outline of the steps:
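DMEM + 10% FBS, cell-free; cpd or DMSO pinned in; Ex485/Em535 read; output as fluorescein-equivalent signal.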

A short description of test [4]: qHTS assay to test for compound auto fluorescence at 590 nm (red) in HEK293 cell free culture (AID 720683). An outline of the steps: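 Tox21 10K library compounds were pinned into cell-free DMEM with 10% FBS and fluorescence was read at excitation 540 nm. Activity is expressed as Rose Bengal sodium equivalency.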
A short description of test [5]: qHTS assay to test for compound auto fluorescence at 590 nm (red) in HepG2 cell free culture (AID 720684). An outline of the steps:
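Red fluorescence (540 nm excitation, 590 nm emission) was measured after compound transfer into cell-free MEM supplemented with 10% FBS. Values are equivalencies against Rose Bengal sodium.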

Test [6] is described as follows: qHTS assay to test for compound auto fluorescence at 460 nm (blue) in HepG2 cell free culture (AID 720685). An outline of the steps: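 Compound (23 nL) or DMSO pinned into cell-free MEM with 10% FBS; blue fluorescence read at 405/460 nm excitation/emission, expressed as auto-fluorescence equivalency to triamterene.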
Test [7] can be described thus: qHTS assay to test for compound auto fluorescence at 535 nm (green) in HepG2 cell free culture (AID 720686).
Test [8] is described as follows: qHTS assay to test for compound auto fluorescence at 460 nm (blue) in HepG2 cells (AID 720687). In outline: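 Cells (2,000/well in MEM with 10% FBS) attached overnight at 37 C, then were exposed to compound or DMSO for 1 hr at 37 C, 5% CO2. Fluorescence read at Ex/Em 405/460 nm, expressed as triamterene-equivalent signal.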
Test [9] has as its target Glucocorticoid receptor (Homo sapiens) (UniProt P04150). In words: qHTS assay to identify small molecule agonists of the glucocorticoid receptor (GR) signaling pathway (AID 720691; active = well fitted activation curve with a large enough effect in the signal ratio in the repeat runs, not every such curve was filed as active; the % refers to the signal ratio). In outline:
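Fluorescence intensity from LiveBLAzer B/G FRET substrate (2 h, room temperature) reports beta-lactamase expression driven by the glucocorticoid response element in GR-bla HeLa cells after 18 h compound exposure at 37 C.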

Test [10] has the same target. Put plainly: qHTS assay to identify small molecule antagonists of the glucocorticoid receptor (GR) signaling pathway (AID 720692; active = well fitted inhibition curve with a large enough effect in the signal ratio in the repeat runs, not every such curve was filed as active; the % refers to the signal ratio; also: potency is read from the fitted curve at half-maximal effect). An outline of the steps:
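HeLa GR-bla cells; cmpd + dex 5 nM final, 18 h 37 C; LiveBLAzer B/G FRET substrate 2 h RT; fluorescence intensity read. Antagonist mode, qHTS.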

Glucocorticoid receptor (Homo sapiens), sequence (P04150 whole entry, looked up): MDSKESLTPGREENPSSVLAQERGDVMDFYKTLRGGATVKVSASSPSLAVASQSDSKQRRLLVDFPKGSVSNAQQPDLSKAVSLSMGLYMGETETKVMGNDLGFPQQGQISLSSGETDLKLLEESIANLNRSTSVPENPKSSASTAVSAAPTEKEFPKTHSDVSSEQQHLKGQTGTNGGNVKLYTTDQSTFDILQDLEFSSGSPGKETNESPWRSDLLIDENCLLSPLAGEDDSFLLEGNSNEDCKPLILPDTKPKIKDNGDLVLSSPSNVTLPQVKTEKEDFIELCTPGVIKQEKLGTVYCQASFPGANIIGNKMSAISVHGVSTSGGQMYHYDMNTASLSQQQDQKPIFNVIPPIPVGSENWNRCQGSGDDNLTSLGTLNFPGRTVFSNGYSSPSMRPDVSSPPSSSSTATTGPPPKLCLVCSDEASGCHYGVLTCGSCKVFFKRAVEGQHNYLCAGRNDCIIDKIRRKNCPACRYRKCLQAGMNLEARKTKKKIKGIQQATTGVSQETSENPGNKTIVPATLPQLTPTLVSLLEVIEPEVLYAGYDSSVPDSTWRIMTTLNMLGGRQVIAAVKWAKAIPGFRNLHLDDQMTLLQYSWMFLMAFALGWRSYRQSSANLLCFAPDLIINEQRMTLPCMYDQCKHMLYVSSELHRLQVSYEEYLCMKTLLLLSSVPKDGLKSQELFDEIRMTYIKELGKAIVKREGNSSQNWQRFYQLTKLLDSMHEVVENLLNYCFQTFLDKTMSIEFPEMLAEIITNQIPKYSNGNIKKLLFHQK

With `COc1ccc(CCC(C)=O)cc1`, the molecule was called inactive in [1], in [2], in test [3], in test [4], in test [5] and in test [6]. The call in test [7] and in test [8] was inactive.
For `CC(CCl)OP(=O)(OC(C)CCl)OC(C)CCl` (configuration not stated), the molecule was classed as inactive in test [1], in [2], in test [3], in test [4], in test [5] and in [6]. For the same molecule, the molecule was called inactive in test [7], in test [8] and in test [9].
As for `Brc1ccc(Br)c(Br)c1`, the result in test [1], in test [2], in [3], in test [4], in [5] and in [6] was inactive. Further, the outcome in test [7] and in test [8] was inactive.
For the molecule `CC(C)OP(=O)(CP(=O)(OC(C)C)OC(C)C)OC(C)C`, the outcome in [1], in test [2], in [3], in [4], in test [5] and in test [6] was inactive. Further, the result in test [7] and in test [8] was inactive.
Turning to `COc1ccc(N)c(C)c1`, the molecule was classed as inactive in [1], in [2], in [3], in [4], in test [5] and in test [6]. Besides, the molecule was called inactive in test [7] and in test [8].
For the molecule `NC(=S)NNC(N)=S`, the molecule was called inactive in test [1], in test [2], in [3], in test [4], in test [5] and in test [6]. For the same molecule, the molecule was classed as inactive in [7], in test [8] and in test [9]. Besides, the Potency entry in test [10] was “inactive”.
For `N[C@H](Cc1c[nH]c2ccccc12)C(=O)O`, the call in [1], in test [2], in test [3], in test [4], in test [5] and in test [6] was inactive. In addition, the result in test [7], in test [8] and in [9] was inactive.
Regarding `CC(=O)Oc1ccc(C)cc1`, the molecule was called inactive in test [1], in test [2], in test [3], in test [4], in test [5] and in test [6]. In addition, the molecule was classed as inactive in test [7], in [8] and in test [9]. In addition, the Potency result in test [10] was “inactive”.
`CCCCCCCCCCCC(=O)OC`: the molecule was classed as inactive in [1], in test [2], in [3], in test [4], in test [5] and in test [6]. Besides, the molecule was called inactive in [7] and in [8]. In test [10], the Potency entry was “inactive”.
Take `O=C(O)c1ccc(S(=O)(=O)N(Cl)Cl)cc1`: the outcome in test [1], in [2], in test [3], in [4], in test [5] and in test [6] was inactive. Also, the call in test [7] and in test [8] was inactive. Moreover, the Potency result in test [10] was “inactive”.
With `c1ccc(Oc2ccccc2)cc1`, the result in test [1], in test [2], in test [3], in [4], in test [5] and in test [6] was inactive. Further, the outcome in [7] and in test [8] was inactive. The Potency result in test [10] is “inactive”.
For the molecule `COCCOC(=O)c1ccccc1C(=O)OCCOC`, the molecule was classed as inactive in [1], in test [2], in [3], in test [4], in test [5] and in test [6]. Further, the result in test [7] and in [8] was inactive. Moreover, in test [10], the Potency result was “inactive”.
As for `CCOCC(=O)O`, the molecule was classed as inactive in [1], in test [2], in test [3], in [4], in [5] and in test [7]. The molecule was classed as inactive in test [8] and in [9]. The Potency result in [10] is “inactive”.
As to `CCNc1cccc(C)c1`, the result in [1], in test [2], in [3], in [4], in [5] and in test [7] was inactive. For the same molecule, the result in test [8] was inactive.
With `CCCOC(=O)c1ccccc1`, the molecule was called inactive in test [1], in test [2], in test [3], in [4], in test [5] and in [6]. Also, the outcome in [7] and in test [8] was inactive. In [10], the Potency result is “inactive”.
As for `O=C(O)c1ccccc1C(=O)O`, the molecule was classed as inactive in test [1], in [2], in [3], in [4], in test [5] and in test [6]. In addition, the result in test [7] and in test [8] was inactive. In addition, the Potency result in test [10] was “inactive”.
Take `OC1C(O)C(O)C(O)C(O)C1O` (configuration not stated): the call in test [1], in test [2], in test [3], in test [4], in [5] and in [7] was inactive. In [8], the call was inactive.
Consider `O=C(O)c1ccc(C(=O)O)c(C(=O)O)c1`, for which the outcome in test [1], in [2], in test [3], in [4], in [5] and in [7] was inactive. Further, the call in test [8] and in test [9] was inactive. In addition, the Potency result in test [10] was “inactive”.
With `C=CCCCCCCCCC(=O)O`, the call in test [1], in test [2], in test [3], in test [4], in [5] and in test [6] was inactive. In addition, the call in [7] and in [8] was inactive. In test [10], the Potency entry is “inactive”.
As to `CC(=O)CCC=C(C)C`, the molecule was called inactive in test [1], in test [2], in test [3], in test [4], in test [5] and in [7]. For the same molecule, the outcome in [8] was inactive. Besides, the Potency result in test [10] is “inactive”.
Turning to `C=Cc1ccc(C)cc1`, the molecule was classed as inactive in [1], in test [2], in test [3], in test [4], in test [5] and in [7]. The call in [8] and in [9] was inactive. Also, the Potency entry in test [10] was “inactive”.
For `COc1ccc(OC)cc1`, the molecule was classed as inactive in [1], in [2], in [3], in test [4], in test [5] and in [6]. The call in [7] and in test [8] was inactive. For the same molecule, the Potency entry in [10] was “inactive”.
Turning to `CCCCCCCC=O`, the call in [1], in [2], in test [3], in test [4], in [5] and in test [7] was inactive. The molecule was called inactive in test [8].
With `CCc1ccccc1CC`, the molecule was classed as inactive in test [1], in test [2], in [3], in test [4], in test [5] and in [7]. The outcome in test [8] was inactive. Also, the Potency entry in test [10] was “inactive”.
In the case of `CCCCC(C=O)CC` (configuration not stated), the molecule was classed as inactive in [1], in test [2], in test [3], in test [4], in test [5] and in test [7]. In addition, the result in test [8] was inactive. In addition, the Potency result in [10] was “inactive”.
For `C[C@]12CC[C@@H]3c4ccc(O)cc4CC[C@H]3[C@@H]1C[C@@H](O)[C@@H]2O`, the outcome in test [1], in test [2], in test [3], in test [4], in [5] and in test [6] was inactive. In addition, the molecule was classed as inactive in [7] and in test [8]. The Potency in [10] was 12 µM (active) and 38.9 µM (active).
In the case of `O=S(=O)(O)c1ccccc1`, the call in test [1], in [2], in test [3], in test [4], in test [5] and in test [6] was inactive. Moreover, the result in [7] and in [8] was inactive. Besides, in [10], the Potency entry is “inactive”.
